# From PubChem BioAssay (NCI)
# This is part of a sample that, as a whole, favours compounds with a hit. Of some 83,000 tested, about 20% had one in any assay.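 Step 1: grow cells in 96-well plates. Step 2: add test compound at a single concentration. Step 3: incubate 48 h. Step 4: record percent growth.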 Values without a mark were called inactive. Activity calls are given as the source filed them.
# Test system: UACC-62 melanoma
# Test: NCI-60 one-dose screen, 48 h (100 = growth as untreated, 0 = no growth, -100 = all killed)
# Conditions: 10 µM
# Method: Growth inhibition of the UACC-62 human tumor cell line is measured as a screen for anti-cancer activity. Cells are grown in 96 well plates and exposed to the test compound for 48 hours. Compounds are tested at a single concentration, which is 10^-5 M for most compounds. The reported endpoint is percent growth (GI% or GIPRCNT), where numbers from 0 - 100% represent growth inhibition, and numbers from -100% - 0 represent cell death. For example, a value of 40 represents 60% growth inhibition. A value of 0 means no net growth occurred over the course of the experiment. A value of -40 indicates 40% of cells at the beginning of the experiment died by the end of the experiment. A value of -100 means all cells are dead at the end of the experiment.
# NCI-60 Human Tumor Cell Lines Screen was performed using the standard one-dose NCI protocol, which is described in more detail at https://dtp.cancer.gov/discovery_development/nci-60/default.htm.
# Compounds with GIPRCNT values below 10 were considered active. Activity score was based on GIPRCNT using the following formula: […]
# Score is 0 for GIPRCNT values of 100 or above, 50 for GIPRCNT values of 0, and 100 for GIPRCNT values of -100.
row,SMILES,growth
1,CCOc1cc(Br)c(C(C)NC(=O)c2cccc(OC)c2)cc1OCC (stereo not given),-56.2% (active)
2,COc1cc(C2C(C#N)=C(c3c[nH]c4ccccc34)Nc3nc(N)[nH]c(=O)c32)cc(OC)c1OC (stereo not given),84.2%
3,CC(C)c1ncc(CO)n1Cc1c(Cl)cccc1Cl,108%
4,COc1ccc2nc(NC(=O)Nc3c(F)cccc3F)sc2c1,94.4%
5,COc1ccc(N2CCN(c3nc(-c4ccccc4)c(C#N)c(=O)[nH]3)CC2)cc1,94.8%
6,CCOC(=O)c1cc2c(n1Cc1cc(OC)cc(OC)c1)-c1oncc1CC2,40.3%
7,COC(=O)[C@]12CC[C@@H](C)[C@H](C)[C@@H]1C1=CC[C@@H]3[C@@]4(C)CC(=O)[C@H](O)[C@@]5(C)COC(=C45)C[C@@]3(C)[C@]1(C)CC2,-75.3% (active)
8,CC(C)c1[nH]nc2c(NCc3ccc(-c4ccccn4)cc3)nc(SCCN(C)C)nc12,-37.2% (active)
9,Cc1ccccc1C1=N[C@@H](Cc2ccccc2)C(=O)c2c(nc3ccccn23)N1,103%
10,CC(=O)OCC(COC(C)=O)(COC(C)=O)COC(C)=O,103%
11,COCc1cc2c(cc1Br)OCO2,100%
12,CCN(CC)c1ccc(/C=C/C2=[N+](C)c3ccccc3C2(C)C)c(C)c1,-21.4% (active)
13,COc1cccc2c1C(=O)c1c(O)c3c(c(O)c1C2=O)C[C@@](O)(C(=O)COC(=O)c1cccnc1)C[C@@H]3OC1CC(N)C(O)C(C)O1 (stereo not given in full),-88.4% (active)
14,CCNC(=S)NN,99.2%
15,C=CCOc1ccc2c(c1)CC=C1[C@@H]2CC[C@]2(C)C(=O)/C(=N/O)C[C@@H]12,108%
16,COc1ccc(-c2nnc(N3CCN(C(=O)CN4CCN(c5ccc(Cl)cc5)CC4)CC3)nc2-c2ccc(OC)cc2)cc1,58.8%
17,C/C(=N/NC(=O)c1sc(=S)n(C)c1N)c1cc2cc(Cl)ccc2o1,76.2%
18,COc1ccc(S(=O)(=O)Nc2ccc(OCc3nnc(-c4ccc(Cl)cc4)o3)c(F)c2)cc1,42.4%
19,Cc1[nH]nc2c(=S)[nH]c(=O)[nH]c12,88.5%
20,O=C(O)CCCN1C(=O)NC2(C1=O)c1ccccc1-c1ccccc12,99.3%

row,SMILES,growth
1,CCNC1(NC#N)CCCCC1,105%
2,C#CCNCCN1C(=O)c2ccc3c4c(ccc(c24)C1=O)C(=O)N(CCNCC#C)C3=O,16.7%
3,CCCCCc1cc[n+](CC(=O)c2ccc(Cl)cc2)cc1,82.8%
4,CCCCCCCCCCCC(c1ccccc1)N(C)C (stereo not given),94.9%
5,COc1cc(Nc2ccnc(N3CCN(c4ccnc5cc(Cl)ccc45)CC3)n2)cc(OC)c1,-21.6% (active)
6,O=C(NCCc1nccs1)c1cnc2c(S)cccc2c1,-6.53% (active)
7,C=CCN1C(=O)/C(=C\c2ccc3c(c2)CCC3)SC1=S,99.2%
8,COc1ccccc1NC1=C(N2CCCCC2)C(=O)c2ccccc2C1=O,81.4%
9,NC1CCC(Nc2nc(NCc3cc(Cl)ccc3O)c3ncn(C4CCCC4)c3n2)CC1 (stereo not given),-58.8% (active)
10,COc1ccc(-c2nsc3c2NC(=O)CC3c2ccc(Cl)cc2)cc1 (stereo not given),73.4%
11,CCCCOCC(=O)NC(NP(=O)(N(C)C)N(C)C)C(Cl)(Cl)Cl (stereo not given),103%
12,O=C(NNc1nc(N2CCCC2)nc(N2CCCC2)n1)c1ccccc1,99.3%
13,O=C(Nc1cccc(-c2nc3ccccc3[nH]2)c1)c1cccc(NC(=O)c2ccco2)c1,-71.7% (active)
14,CCc1ccc(-c2nnc(COc3ccc(-c4nc5ccc(C)cc5[nH]4)cc3OC)o2)cc1,79.6%
15,CC(C)OP(=O)(O)c1ncc(-c2ccc(C(F)(F)F)cc2)c(NC2CCCCCC2)n1,31.6%
16,C#C[C@]1(O)CC[C@H]2[C@@H]3CC[C@H]4CC(F)(F)CC[C@]4(C)[C@H]3CC[C@@]21C,78.8%
17,O=S(=O)(NC1c2ccccc2Oc2ccccc21)c1ccccc1,97.8%
18,COc1ccc(-c2nc(NC(=O)CS(=O)(=O)c3ccc(F)cc3)sc2C)cc1,74.9%
19,CCN(CC)CC(O)CNc1ccnc2cc(Cl)c(Cl)cc12 (stereo not given),92.8%
20,C[N+]1(CC2CO2)CCCCCC1 (stereo not given),102%
